# Reference: the supplement of paper PMC7595190
# Unmarked numbers belong to inactive results.
# Tested on: MV4-11
# Assay: CellTox Green cytotoxicity fluorescence relative to DMSO vehicle (fold of vehicle RFU); higher = more cell death (loss of membrane integrity), active = 2 or more
# Description: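 Paediatric AML cell lines (MV4-11, CMK, Kasumi-1; 4x10^4 cells/well, 96-well) treated with single compounds from the Selleckchem apoptosis library at 0.01, 0.1 and 1 µM. Cytotoxicity was read with CellTox Green (RFU, Ex 485/Em 520) at 24, 48 and 72 h and normalised to the 0.1% DMSO vehicle. Normalised RFU >= 2 was taken as a successful, cell-killing treatment.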
Structure (SMILES),"CellTox Green cytotoxicity fluorescence (0.01 µM, 24 h)","CellTox Green cytotoxicity fluorescence (0.01 µM, 48 h)","CellTox Green cytotoxicity fluorescence (0.01 µM, 72 h)","CellTox Green cytotoxicity fluorescence (0.1 µM, 24 h)","CellTox Green cytotoxicity fluorescence (0.1 µM, 48 h)","CellTox Green cytotoxicity fluorescence (0.1 µM, 72 h)","CellTox Green cytotoxicity fluorescence (1 µM, 24 h)","CellTox Green cytotoxicity fluorescence (1 µM, 48 h)","CellTox Green cytotoxicity fluorescence (1 µM, 72 h)"
COc1cc([C@@H]2c3cc4c(cc3[C@H](O)[C@H]3COC(=O)[C@@H]23)OCO4)cc(OC)c1OC [Picropodophyllin],0.934,0.932,0.939,0.922,0.924,0.931,1.28,2.6 (active),3.18 (active)
COc1cc(C)[nH]c(=O)c1CNC(=O)c1c(C)n([C@H](C)C2CCOCC2)c2ccccc12,0.942,0.94,0.941,0.942,0.951,0.957,0.942,0.936,0.948
CC1=C(O)C(=O)C=C2C1=CC=C1[C@@]2(C)CC[C@@]2(C)[C@@H]3C[C@](C)(C(=O)O)CC[C@]3(C)CC[C@]12C [Celastrol],0.931,0.955,0.964,0.966,0.976,1.01,1.29,1.96,2.21 (active)
Cc1cc2c(C(C)C)c(O)c(O)c(C=O)c2c(O)c1-c1c(C)cc2c(C(C)C)c(O)c(O)c(C=O)c2c1O,0.979,1,1,1,1,0.993,0.973,0.959,1.02
